Potency data for 8 compounds are collected here from PubChem BioAssay (Tox21).

“And” between values parts separate entries of the source, which are not always exact repeats. Equal values may be shown once. The source made the active and inactive calls. Unless noted, the call rests on the fitted dose curve; in most records, active means well fitted curve in the direction sought with a large enough effect in the repeat runs; inconclusive means weak or mixed curves; inactive means no such curve, though single readings can be large; an effect the other way counts as inactive or inconclusive.

Assay [1] is described as follows: qHTS assay to identify small molecule antagonists of the thyroid receptor (TR) signaling pathway - cell viability counter screen (AID 743064). Further: nearly all actives have a fitted effect of over 50% in size. Further: potency means the concentration at half of the fitted maximal effect. The method, boiled down: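 Compounds were tested on GH3.TRE-Luc cells in the presence of T3 at 1 nM final. Following 23.5 h at 37 °C, cell viability was quantified by CellTiter-Fluor.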
In general terms: qHTS replaces the single test concentration by a dilution series.

Assay [2] can be described thus: qHTS assay to identify small molecule antagonists of the thyroid receptor (TR) signaling pathway (AID 743065). Further: potency means the concentration at half of the fitted maximal effect; nearly all actives have a fitted effect of over 55% in size. The method, boiled down: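 GH3.TRE-Luc rat pituitary cells carrying two TR response elements driving luciferase were plated for 4 h, given compound plus 1 nM T3 (final), and incubated 23.5 h at 37 C. ONE-Glo luminescence measured reporter inhibition; CellTiter-Fluor fluorescence tracked cytotoxicity.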

In assay [3] the target is Estrogen receptor (Homo sapiens) (UniProt P03372). Kind of assay: qHTS assay to identify small molecule antagonists of the estrogen receptor alpha (ER-alpha) signaling pathway (AID 743069; active means well fitted curve in the direction sought with a large enough effect in the signal ratio in the repeat runs, not every such curve was filed as active; inconclusive means weak or mixed curves, or effect the other way; inactive means no such curve, though single readings can be large or run the other way; the % refers to the signal ratio; further: potency means the concentration at half of the fitted maximal effect). The procedure, abridged:
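Estradiol-stimulated ER-alpha-UAS-bla HEK293 cells, 18 hr compound exposure at 37C. LiveBLAzer B/G substrate, 2 hr RT, fluorescence read.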

The nature of assay [4]: qHTS assay to identify small molecule antagonists of the estrogen receptor alpha (ER-alpha) signaling pathway - cell viability counter screen (AID 743074; calls by dose curve;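 further: HEK293 cells carrying ER-alpha-UAS-bla reporter stimulated with 17beta-estradiol; nearly all actives have a fitted effect of over 45% in size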; further: potency means the concentration at half of the fitted maximal effect).
For assay [5], the target named is Estrogen receptor (Homo sapiens) (UniProt P03372). Kind of assay: qHTS assay to identify small molecule agonists of the estrogen receptor alpha (ER-alpha) signaling pathway (AID 743075; calls by dose curve;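 further: HEK293 GripTite cells with ER-alpha and UAS-driven beta-lactamase reporter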).
Assay [6] shares this target. Briefly: qHTS assay to identify small molecule agonists of the estrogen receptor alpha (ER-alpha) signaling pathway using the BG1 cell line (AID 743079). Further: nearly all actives have a fitted effect of over 20% in size. Further: potency means the concentration at half of the fitted maximal effect. The note with it: BG1Luc4E2 cells, ERE-luciferase agonist, 22 h; activation: at 70.3 µM (top of the series).
The nature of assay [7]: qHTS assay to identify small molecule antagonists of the estrogen receptor alpha (ER-alpha) signaling pathway using the BG1 cell line (AID 743080; calls by dose curve;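 further: BG1 cells stimulated with 17beta-estradiol alongside compound; nearly all actives have a fitted effect of over 25% in size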). The settings on record: BG1Luc4E2 ERE-luciferase antagonist mode, luminescence; activity change, negative = inhibition: at 70.3 µM (top of the series). The procedure, abridged: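 Luciferase inhibition measured with ONE-Glo after 30 min at RT in BG1Luc4E2 cells given test compounds and 17beta-estradiol for 21.5 h at 37 C; CellTiter-Fluor viability read in the same wells beforehand.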

The nature of assay [8]: qHTS assay to identify small molecule antagonists of the estrogen receptor alpha (ER-alpha) signaling pathway using the BG1 cell line - cell viability counter screen (AID 743081).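 Further: compound given together with 17beta-estradiol as the ER stimulus; nearly all actives have a fitted effect of over 45% in size.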 Further: potency means the concentration at half of the fitted maximal effect.
Assay [9] has as its target Aromatase (Homo sapiens) (UniProt P11511). Kind of assay: qHTS assay to identify aromatase inhibitors (AID 743083). Further: nearly all actives have a fitted effect of over 55% in size. Further: potency means the concentration at half of the fitted maximal effect.
Assay [10] is described as follows: qHTS assay to identify aromatase inhibitors - cell viability counter screen (AID 743084).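 Further: cells stimulated with testosterone during compound exposure; nearly all actives have a fitted effect of over 55% in size.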 Further: potency means the concentration at half of the fitted maximal effect.
Assay [11] in a line: qHTS assay for small molecule agonists of the antioxidant response element (ARE) signaling pathway - cell viability counter screen (AID 743203; calls by dose curve; further: nearly all actives have a fitted effect of over 55% in size; further: potency means the concentration at half of the fitted maximal effect). The method, boiled down:
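HepG2 cells carrying ARE-driven beta-lactamase; 2,000 cells/well; 5 hrs plating; compound pinned from DMSO; 16 hrs 37C/5% CO2; CellTiter-Glo added; 30 min RT; luminescence.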

Assay [12] is described as follows: qHTS assay for small molecule activators of the heat shock response signaling pathway - cell viability counter screen (AID 743209). Further: nearly all actives have a fitted effect of over 50% in size. Further: potency means the concentration at half of the fitted maximal effect. The method, boiled down:
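Luminescence from CellTiter-Glo, added after the beta-lactamase FRET read, gave the viability signal. Cells were HSE-bla HeLa treated with DMSO-dissolved compounds for 5 h at 37 C following overnight plating.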

A short description of assay [13]: qHTS assay for small molecule activators of the heat shock response signaling pathway (AID 743210; active means well fitted activation curve with a large enough effect in the signal ratio in the repeat runs, with a control signal flat, not every such curve was filed as active; inconclusive means weak or mixed curves; the % refers to the signal ratio;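 further: HeLa cells with beta-lactamase reporter driven by heat shock elements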). The method, boiled down: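 Reporter gene assay: HeLa cells stably bearing an HSE-bla construct, compound treatment 5 h at 37 C, LiveBLAzer substrate 2.5 h at RT, fluorescence intensity.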
Assay [14] deals with thyroid hormone receptor (rat, GH3 cells). Kind of assay: qHTS assay to identify small molecule agonists of the thyroid receptor (TR) signaling pathway (AID 743066; calls by dose curve).
A short description of assay [15]: qHTS assay to identify small molecule that activate the aryl hydrocarbon receptor (AhR) signaling pathway - cell viability counter screen (AID 743086). Further: nearly all actives have a fitted effect of over 45% in size. Further: potency means the concentration at half of the fitted maximal effect. The procedure, abridged: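 HepG2-AhR-luc (HG2L7.5c1) cells, 4000/well, were preincubated 5 h at 37C, exposed to compound in qHTS format for 24 hr at 37C, then given CellTiter-Fluor for 30 min; viability was read as fluorescence in the reporter wells.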

For assay [16], the target named is Peroxisome proliferator-activated receptor gamma (Homo sapiens) (UniProt P37231). Kind of assay: qHTS assay to identify small molecule agonists of the peroxisome proliferator-activated receptor gamma (PPARg) signaling pathway (AID 743094; active means well fitted activation curve with a large enough effect in the signal ratio in the repeat runs, not every such curve was filed as active; inconclusive means weak or mixed curves, or effect the other way; inactive means no such curve, though single readings can be large or run the other way; the % refers to the signal ratio; further: potency means the concentration at half of the fitted maximal effect). The procedure, abridged:
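Beta-lactamase FRET fluorescence was the read-out after a 1 h room-temperature substrate step, following 17 h compound treatment at 37C of HEK293H cells expressing a UAS-driven bla reporter responsive to PPARg.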

For assay [17], the target named is Aryl hydrocarbon receptor (Homo sapiens) (UniProt P35869). Kind of assay: qHTS assay to identify small molecule that activate the aryl hydrocarbon receptor (AhR) signaling pathway (AID 743085). Further: nearly all actives have a fitted effect of over 15% in size. Further: potency means the concentration at half of the fitted maximal effect.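 On activation: HG2L7.5c1 human HepG2 liver cells with stably integrated DRE-driven firefly reporter.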 The procedure, abridged:
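24 h compound exposure, 37C, HepG2-derived HG2L7.5c1 cells with DRE-responsive luciferase. Readouts: fluorescence viability, then luminescence at room temperature after 30 min.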

Assay [18] in a line: qHTS assay to identify small molecule antagonists of the peroxisome proliferator-activated receptor gamma (PPARg) signaling pathway - cell viability counter screen (AID 743194). Further: nearly all actives have a fitted effect of over 55% in size. Further: potency means the concentration at half of the fitted maximal effect. The procedure, abridged:
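PPARg-UAS-bla HEK293H cells were plated, rested 5 h at 37 C, then treated with compounds plus rosiglitazone (50 nM final) for 17 h at 37 C; viability was then read by CellTiter-Glo luminescence after 30 min at room temperature.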

The target of assay [19] is Peroxisome proliferator-activated receptor gamma (Homo sapiens) (UniProt P37231). Briefly: qHTS assay to identify small molecule antagonists of the peroxisome proliferator-activated receptor gamma (PPARg) signaling pathway (AID 743191; calls by dose curve; further: nearly all actives have a fitted effect of over 30% in size). The method, boiled down:
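GeneBLAzer PPARg UAS-bla HEK293H cells carrying a UAS-driven beta-lactamase reporter were plated at 3000 cells/well, preincubated 5 h at 37C, then given compound for 17 h at 37C; LiveBLAzer B/G FRET substrate was read after 1 h at room temperature.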

A short description of assay [20]: qHTS assay for small molecule agonists of the antioxidant response element (ARE) signaling pathway (AID 743202; active means well fitted activation curve with a large enough effect in the signal ratio in the repeat runs, not every such curve was filed as active; inconclusive means weak or mixed curves, or effect the other way; inactive means no such curve, though single readings can be large or run the other way; the % refers to the signal ratio; further: potency means the concentration at half of the fitted maximal effect). The procedure, abridged:
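Compounds delivered in DMSO to ARE-bla HepG2 cells (2,000 cells/well, pre-incubated 5 h) and left 16 h at 37 C. LiveBLAzer B/G FRET substrate then added for 2 h at RT before fluorescence reading.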

Chain of Aromatase (Homo sapiens) (P11511 whole entry, looked up): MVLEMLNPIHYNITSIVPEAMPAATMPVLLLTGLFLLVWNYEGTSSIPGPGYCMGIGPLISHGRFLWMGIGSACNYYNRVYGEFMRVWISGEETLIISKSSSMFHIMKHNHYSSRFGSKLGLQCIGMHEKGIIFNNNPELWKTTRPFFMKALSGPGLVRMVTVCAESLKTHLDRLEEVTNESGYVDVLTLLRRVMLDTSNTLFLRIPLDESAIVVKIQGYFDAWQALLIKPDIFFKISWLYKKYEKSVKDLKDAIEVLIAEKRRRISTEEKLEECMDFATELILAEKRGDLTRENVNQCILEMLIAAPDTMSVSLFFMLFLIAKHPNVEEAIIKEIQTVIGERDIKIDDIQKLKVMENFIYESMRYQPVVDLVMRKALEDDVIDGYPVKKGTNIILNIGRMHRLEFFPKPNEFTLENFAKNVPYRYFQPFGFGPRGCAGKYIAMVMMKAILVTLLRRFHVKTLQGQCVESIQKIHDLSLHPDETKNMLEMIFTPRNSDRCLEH
Chain of Aryl hydrocarbon receptor (Homo sapiens) (P35869 whole entry, looked up): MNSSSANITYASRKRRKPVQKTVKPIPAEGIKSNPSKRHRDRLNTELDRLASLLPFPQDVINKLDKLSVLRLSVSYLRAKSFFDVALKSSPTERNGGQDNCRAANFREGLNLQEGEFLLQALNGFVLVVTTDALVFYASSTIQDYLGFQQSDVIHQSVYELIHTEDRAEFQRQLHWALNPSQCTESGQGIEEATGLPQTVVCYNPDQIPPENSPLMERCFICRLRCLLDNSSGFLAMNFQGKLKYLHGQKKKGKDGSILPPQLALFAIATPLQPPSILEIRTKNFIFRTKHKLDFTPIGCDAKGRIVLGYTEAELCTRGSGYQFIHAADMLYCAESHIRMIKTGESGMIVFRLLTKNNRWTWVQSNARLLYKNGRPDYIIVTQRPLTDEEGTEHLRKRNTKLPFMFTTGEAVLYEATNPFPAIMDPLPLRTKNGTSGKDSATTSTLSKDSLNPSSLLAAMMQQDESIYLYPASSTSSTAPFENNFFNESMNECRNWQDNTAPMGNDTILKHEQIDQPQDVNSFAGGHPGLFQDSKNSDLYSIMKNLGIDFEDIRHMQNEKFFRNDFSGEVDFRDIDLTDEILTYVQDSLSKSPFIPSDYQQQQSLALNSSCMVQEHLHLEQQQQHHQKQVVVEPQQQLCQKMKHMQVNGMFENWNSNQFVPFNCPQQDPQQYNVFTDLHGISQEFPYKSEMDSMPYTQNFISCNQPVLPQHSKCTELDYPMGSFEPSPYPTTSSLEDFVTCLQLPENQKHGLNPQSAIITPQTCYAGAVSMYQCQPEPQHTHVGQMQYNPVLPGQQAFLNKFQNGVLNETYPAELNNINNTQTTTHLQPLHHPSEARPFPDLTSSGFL
Chain of Peroxisome proliferator-activated receptor gamma (Homo sapiens) (P37231 whole entry, looked up): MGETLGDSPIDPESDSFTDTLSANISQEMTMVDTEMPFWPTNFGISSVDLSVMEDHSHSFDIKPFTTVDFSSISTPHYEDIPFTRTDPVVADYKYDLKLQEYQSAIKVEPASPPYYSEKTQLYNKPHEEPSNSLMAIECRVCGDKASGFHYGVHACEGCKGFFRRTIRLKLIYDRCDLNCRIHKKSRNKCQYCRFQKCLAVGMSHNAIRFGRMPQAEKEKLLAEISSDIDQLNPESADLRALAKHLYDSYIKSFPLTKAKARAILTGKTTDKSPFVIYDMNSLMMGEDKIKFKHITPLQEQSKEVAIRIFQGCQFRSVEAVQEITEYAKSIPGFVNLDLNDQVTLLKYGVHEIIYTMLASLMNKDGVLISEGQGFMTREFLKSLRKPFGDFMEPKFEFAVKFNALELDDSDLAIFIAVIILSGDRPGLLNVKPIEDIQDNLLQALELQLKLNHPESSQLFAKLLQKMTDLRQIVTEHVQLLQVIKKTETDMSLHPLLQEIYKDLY
Chain of Estrogen receptor (Homo sapiens) (P03372 whole entry, looked up): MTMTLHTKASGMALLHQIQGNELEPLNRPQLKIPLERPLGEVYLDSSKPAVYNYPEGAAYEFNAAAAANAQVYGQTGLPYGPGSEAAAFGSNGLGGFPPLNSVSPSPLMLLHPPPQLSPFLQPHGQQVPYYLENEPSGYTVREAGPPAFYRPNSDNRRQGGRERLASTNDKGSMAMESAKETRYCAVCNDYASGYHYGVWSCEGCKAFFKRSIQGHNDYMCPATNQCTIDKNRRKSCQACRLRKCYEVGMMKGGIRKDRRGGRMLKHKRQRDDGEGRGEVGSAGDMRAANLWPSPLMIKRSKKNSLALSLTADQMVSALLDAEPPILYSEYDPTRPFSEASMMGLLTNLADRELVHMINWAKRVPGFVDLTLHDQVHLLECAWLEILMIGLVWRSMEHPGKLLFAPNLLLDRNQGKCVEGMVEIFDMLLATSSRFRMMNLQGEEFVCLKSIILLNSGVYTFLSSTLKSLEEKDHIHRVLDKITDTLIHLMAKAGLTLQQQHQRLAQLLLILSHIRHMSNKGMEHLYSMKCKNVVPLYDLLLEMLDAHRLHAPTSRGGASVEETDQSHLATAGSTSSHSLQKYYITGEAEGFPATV

As for `COc1cccc(CCc2ccccc2OCC(CN(C)C)OC(=O)CCC(=O)O)c1` (centres undefined), the Potency in assay [1] was 23.7 µM (active); in [2] it was 13.3 µM (active). Also, the Potency entry in assay [3], in assay [4], in assay [5], in assay [6], in assay [7] and in assay [8] was “inactive” each time. In addition, the Potency entry in assay [9], in assay [10], in assay [11], in assay [12] and in assay [13] was “inactive” each time.

Regarding `CCCCCCC(C)Nc1ccc(Nc2ccccc2)cc1` (centres undefined), the Potency in assay [1] was 61.1 µM (active); in assay [2] it was 43.3 µM (active); in [12], 49 µM (active). Moreover, the Potency entry in assay [14], in assay [8], in assay [9], in assay [10], in [15] and in [16] was “inactive” throughout. For the same compound, the Potency result in [11] was “inactive”.

On to `Cc1cc2c(C(C)C)c(O)c(O)c(C=O)c2c(O)c1-c1c(C)cc2c(C(C)C)c(O)c(O)c(C=O)c2c1O`, for which the Potency in [1] is 9.44 µM (active); in [2], 9.44 µM (active); in assay [3] it was 9.52 µM [inconclusive] (active); in assay [4], 21.3 µM (active); in assay [9], 21.1 µM (active); in assay [10], 26.6 µM (active). In addition, the Potency in assay [18] is 8.41 µM (active); in [11], 8.41 µM (active); in [12], 13.3 µM (active). The Potency result in assay [5] and in assay [17] was “inactive” in each case.

For `CC(=O)Oc1ccc(C2(c3ccc(OC(C)=O)cc3)C(=O)Nc3ccccc32)cc1`, the Potency entry in [1], in assay [14], in [3], in assay [4], in [5] and in assay [9] was “inactive” throughout. The Potency entry in assay [10], in assay [17], in [15], in [16], in assay [19] and in assay [18] was “inactive” each time. Moreover, the Potency entry in assay [11], in [12] and in [13] was “inactive” throughout. In assay [8], the Potency is 841 nM (active) and 1.19 µM (active).

Take `CC(C)N=C(N)/N=C(\N)Nc1ccc(Cl)cc1`: the Potency result in assay [1], in assay [14], in assay [3], in [4], in [5] and in [6] was “inactive” each time. Besides, the Potency entry in [7], in [8], in [9], in [10], in assay [17] and in assay [15] was “inactive” in each case. Also, the Potency result in [16], in assay [18], in assay [11], in assay [12] and in assay [13] was “inactive” throughout.

As for `COc1cc(C(=O)NS(=O)(=O)c2ccccc2C)ccc1Cc1cn(C)c2ccc(NC(=O)OC3CCCC3)cc12`, the Potency was 29.8 µM (active) in [1]; 26.6 µM (active) in assay [2]; 26.6 µM (active) in assay [17]; 0.169 µM (active) in assay [16]; 29.8 µM (active) in assay [20]. For the same compound, the Potency result in assay [5], in [6], in assay [7], in assay [8], in [9] and in assay [10] was “inactive” each time. The Potency entry in assay [15], in [11], in [12] and in assay [13] was “inactive” in each case.

In the case of `CCCCCCCCCCCCCCNCCO`, the Potency result in assay [1], in assay [14], in [3], in assay [4], in assay [5] and in [8] was “inactive” in each case. Also, the Potency result in [9], in [10], in assay [15], in [12] and in assay [13] was “inactive” in each case. The Potency in assay [6] is 0.188 µM (active); in [17], 10.6 µM (active); in assay [11] it was 26.6 µM (active).

Turning to `CCN(CC)CCCN(c1ccccc1)C1Cc2ccccc2C1`, the Potency is 2.98 µM (active) in assay [1]; 2.11 µM (active) in [2]; 19 µM (active) in assay [4]; 29.8 µM (active) in [8]; 26.6 µM (active) in assay [9]; 29.8 µM (active) in assay [10]. The Potency in assay [15] is 13.3 µM (active). For the same compound, the Potency result in [5], in assay [17], in [19], in assay [11], in [12] and in assay [13] was “inactive” throughout.
